About 13,000 (27%) of roughly 48,000 compounds showed an effect of 50% or more. Some of the results follow.

The record followed here is ChEMBL document CHEMBL3988442, “University of Dundee, Small-Polar-MMV Screening Library” (2021).

The subject of the test is Wolbachia pipientis. Description: Anti-Wolbachia Cell-Based Screen. The class given is functional. Set-up: scale not given: in the data most compounds retested in dose-response had high values. The note with it: 5 µM.
Turning to `CC(C)Oc1ncnc2c1CCN(c1cc(C(F)(F)F)ncn1)CC2`, the “Percent Effect” value is given as -5.603%. Take `Cc1occc1C(=O)N1CCCN(Cc2nccn2C)CC1`: the “Percent Effect” value was found to be 92.51%. Regarding `Cc1cc(=O)[nH]c(-n2nc(C)c(CCC(=O)NCC(C)C)c2C)n1`, the “Percent Effect” value turned out to be 133.4%.

With `CCCN(CC1COc2ccccc2O1)C(=O)C1=NN(C)C(=O)CC1` (configuration not stated), the “Percent Effect” value was -3.876%.

Turning to `CN(C(=O)Nc1ccccn1)C1CCCN(c2ccccc2)C1=O` (configuration not stated), the “Percent Effect” value came to -3.011%. For the molecule `COc1ccc(OCC(=O)NC(C)c2ccc(F)cc2)c(C(=O)O)c1` (configuration not stated), the “Percent Effect” value was -8.723%.

With `CC(=O)N1CCC(c2nc3ccc(-c4cccc(F)c4)cn3n2)CC1`, the “Percent Effect” value is 114.3%.

With `CC(C)CNC(=O)[C@H]1C[C@@H]2CN(C(=O)NCC3CCCCC3)C[C@H]1O2`, the “Percent Effect” value is given as -20.2%.

As to `CC(C)OCc1ccc(CNc2cncc(-n3cccn3)n2)cc1`, the “Percent Effect” value worked out at 123.9%. Consider `Cc1ccoc1C(=O)N1CCO[C@H]2[C@H](OCc3ccncc3)CC[C@@H]21`, for which the “Percent Effect” value worked out at 96.45%. The value for `CCc1c(C)nc2ccccc2c1N1CCC(NC(C)=O)CC1` was 12.09%; that for `O=C(O)C(F)(F)F.O=C(O)C(F)(F)F.O=C1CCC2(CCN(Cc3ccc(F)cc3)CC2)N1CCN1CCCC1` was 100.3%. The result for `CN(CCc1cn[nH]c1)C(=O)C(c1ccc(F)cc1)N(C)C` (configuration not stated) reads -6.005%.

As to `CC1COCCN1C(=O)NCCCn1ccnc1` (configuration not stated), the “Percent Effect” value was -6.702%. In the case of `CN(Cc1ccco1)C(=O)C1CSCN1C(=O)C1CCC1` (configuration not stated), the “Percent Effect” value is given as 111.9%. With `CC(O)(CN1CCC(O)CC1)c1cccc(C(F)(F)F)c1` (configuration not stated), the “Percent Effect” value worked out at 104.1%. For `CN(C)C1CCCN(C(=O)NCCC(C)(C)C)C1` (configuration not stated), the “Percent Effect” value was -10.25%. The result for `Cc1nc(NC(=O)NC2CC(=O)N(C)C2)nn1C` (configuration not stated) reads 3.668%. The value for `CN(C)S(=O)(=O)N1CCC(Oc2ccc(C#N)cc2)CC1` was -11.9%; that for `CO[C@H]1CN(Cc2nc3ccccc3n2C)C[C@@]12CCCO2` was 116%; that for `CC(=O)NCc1ccc(S(=O)(=O)NC(=O)c2ccc3c(c2)CCO3)s1` was -11.39%. Consider `C[C@@H]1CN(c2nc(N)nc3c2CCC3)C[C@]1(C)O`, for which the “Percent Effect” value is -4.313%.

Consider `N#CCCCS(=O)(=O)NC(=O)c1ccccc1F`, for which the “Percent Effect” value is given as -12.54%.

Consider `CCn1ccnc1C1CCCN(C(=O)c2sc(C)nc2C)C1` (configuration not stated), for which the “Percent Effect” value was -9.404%. Turning to `Cn1cc(N2C(=O)C[C@@H]3[C@@H]2CCN3C(=O)c2ccco2)cn1`, the “Percent Effect” value was -4.812%. The value for `CC(Cn1cncn1)NC(=O)NCC(C)(C)c1ccc(F)cc1` (configuration not stated) was 10.62%; that for `COC(=O)N1CCCC(C(=O)NCCc2c[nH]c3cc(C)ccc23)C1` (configuration not stated) was 127.8%.

Take `COC(=O)N1CCc2ccccc2C1C(=O)NCc1cccs1` (configuration not stated): the “Percent Effect” value is given as 1.281%.

Regarding `COc1c(CNCc2ccc(Cn3cccn3)cc2)c(C)nn1C`, the “Percent Effect” value was -21.67%. The value for `CN(C(=O)c1cccc(NCC(=O)O)c1)C(C1CC1)C1CC1` was 109.4%. The value for `CCN1CCn2c(C)cnc2C12CCN(C(=O)COC)CC2.O=C(O)C(F)(F)F.O=C(O)C(F)(F)F` was 77.99%; that for `Cc1ncsc1CN1CC2(CCCC2)CC1=O` was -13.29%. In the case of `Cc1cccc(C(C)(C)CNC(=O)CN(C)S(=O)(=O)c2cccnc2)c1`, the “Percent Effect” value is 4.775%.

Take `O=C(CNCCn1cccn1)NCC1(c2ccccc2)CCCC1`: the “Percent Effect” value was found to be 152.5%.

For the molecule `Cc1cc(NCCS(C)(=O)=O)n2nc(C)cc2n1`, the “Percent Effect” value is -11.18%. As to `Cc1cc(C(C)(O)CNC(=O)CCOCC(C)C)c(C)o1` (configuration not stated), the “Percent Effect” value is listed as 51.29%.

With `COc1ccc(C(=O)N(CCO)Cc2ccccc2)c(OC)n1`, the “Percent Effect” value is 150.7%. For the molecule `CSC(C)(C)CNC(=O)NCC[S+]([O-])c1ccccc1` (configuration not stated), the “Percent Effect” value was 5.192%. Take `Cc1ccc(N2CCC3(CCC(=O)N3)CC2)nn1`: the “Percent Effect” value is on record as -16.01%.

With `Nc1nccc(C2CN(Cc3ccc(-c4ccccc4C(=O)O)o3)C2)n1`, the “Percent Effect” value stood at 91.52%. Consider `CSc1nnc(CC2CCN(C(=O)CCc3cccnc3)CC2)n1C`, for which the “Percent Effect” value stood at -9.622%. For the molecule `O=C(NC1CCN(c2ccccc2OC(F)F)C1)c1c[nH]nn1` (configuration not stated), the “Percent Effect” value is 107.7%. In the case of `Cc1cnc(C(=O)N2CCC3(CC2)CC(c2ccccc2)C(=O)N3)cn1` (configuration not stated), the “Percent Effect” value is listed as -6.858%. Regarding `Cc1ccc2[nH]c(CN(C)c3cc(CN)nc(C)n3)nc2c1`, the “Percent Effect” value was -0.384%. As to `Cc1cccc2c(CCNS(=O)(=O)C3CCOC3)c[nH]c12` (configuration not stated), the “Percent Effect” value is 14.98%. The result for `Cc1c(CNC(=O)Nc2cccc3c2CCN3C)cnn1C` reads -8.63%. As for `COc1c(C)cnc(CN2CCCCC2Cn2nc(C)nc2C)c1C` (configuration not stated), the “Percent Effect” value is recorded as 6.225%.

With `CCn1nc(CC(C)C)cc1C(=O)NCCCOC`, the “Percent Effect” value is reported as -13.1%. Turning to `c1ccc(O[C@H]2COCCN(Cc3c[nH]c4ccccc34)C2)cc1`, the “Percent Effect” value stood at 61.61%. The result for `CS(=O)(=O)NCCCn1ccc2ccccc21` reads 3.407%; that for `CCOCc1cncc2c1CCN(C(=O)c1cccc(C#N)c1)C2`, 8.725%. In the case of `CNC(=O)c1sccc1S(=O)(=O)NC`, the “Percent Effect” value is on record as -5.377%. Turning to `CN(C)c1nc2c(c(=O)[nH]1)CCN(C(=O)C1CCCO1)C2` (configuration not stated), the “Percent Effect” value is reported as 4.175%. On to `CCOc1ccc(SCCNS(=O)(=O)CC)cc1`, for which the “Percent Effect” value is recorded as 37.47%. The result for `COc1cc(CNCCc2nc(C)cs2)cc2c1OCCO2.Cl` reads -10.19%; that for `Cc1cccc(NCc2ncc(C(C)(C)C)o2)c1`, -14.59%. As for `CC(C)CC(C)NC1CCN(c2ccc(-c3cscn3)cc2)CC1` (configuration not stated), the “Percent Effect” value is 3.924%. On to `O=C(Cc1ccon1)NC1CC2(CCC2)Oc2ccccc21` (configuration not stated), for which the “Percent Effect” value worked out at 0.8032%. The value for `CC1CCN(CCCNS(=O)(=O)Cc2ccccc2F)CC1` was -5.574%; that for `O=C1NCCCCC1Sc1n[nH]c(=O)n1C1CC1` (configuration not stated) was -5.028%. Consider `Cc1noc(C2CN(S(C)(=O)=O)Cc3ccnn3C2)n1` (configuration not stated), for which the “Percent Effect” value was determined as -9.743%. The result for `CNS(=O)(=O)c1cccc(S(=O)(=O)Nc2ncc(C)s2)c1` reads 2.588%; that for `NC(=O)c1c(NC(=O)CCCC(=O)O)sc2c1CCc1ccccc1-2`, 119.8%.

As for `COc1ccnc(N(C)Cc2c(C)noc2C)n1`, the “Percent Effect” value is reported as 0.6416%. Take `CC(C(=O)N1CCOCC1)N1CCc2cncnc2C1` (configuration not stated): the “Percent Effect” value was 24.13%. The result for `COCCn1ccc(NCc2sccc2C)n1` reads -10.57%; that for `Cc1[nH]ncc1CCCNC(=O)Nc1ccccc1`, -6.052%; that for `CCc1nc(CN2CCCC(NCc3nc4cccnc4[nH]3)C2)no1` (configuration not stated), -2.824%.

For the molecule `Cn1ccnc1C1CCCN(C(=O)c2ccncc2F)C1` (configuration not stated), the “Percent Effect” value is on record as 111.1%. With `CCN(CC(=O)NC)S(=O)(=O)c1cnc2c(c1)c(C)nn2C`, the “Percent Effect” value is -1.026%. In the case of `COc1cc(C)sc1C(=O)NCCC(=O)N(C)c1ccccc1`, the “Percent Effect” value was -9.675%. As for `COCc1noc(Cn2c(C)cc(C(F)(F)F)cc2=O)n1`, the “Percent Effect” value was 123.4%. In the case of `O=S(=O)(Cc1c(F)cccc1Cl)NCCCN1CCCCCC1`, the “Percent Effect” value is 1.36%. Consider `CN1CC(C(=O)NC(C)(C)C)CC1=O` (configuration not stated), for which the “Percent Effect” value amounted to 0.8346%. The result for `Cc1cc(N2CCOC(C(F)(F)F)C2)nc(-c2ccccc2O)n1` (configuration not stated) reads 0.367%. `COc1ccc(CN2CCO[C@H]3CN(C(=O)C4CC4)CC[C@H]3C2=O)cc1`: the “Percent Effect” value was -3.017%. The result for `CCC(=O)Nc1cccc(OCC(=O)N2C[C@H]3CC[C@H]2C3)c1` reads 93.75%; that for `CS(=O)(=O)c1snnc1C1CCN(Cc2ccc3nccnc3c2)CC1`, 138.8%.

As for `CC(C)Cc1noc(CN(C)C2CCS(=O)(=O)C2)n1` (configuration not stated), the “Percent Effect” value is recorded as -20.93%. Consider `CCn1ccc2ccnc(CC3CN(C(=O)c4cnco4)C3)c21`, for which the “Percent Effect” value stood at 144.4%. As to `Cc1cccc(CNCCOc2ccc(S(C)(=O)=O)cc2)c1`, the “Percent Effect” value is listed as 16.11%. Take `CC(CNC(=O)NCc1ccco1)CC1(C)OCCO1` (configuration not stated): the “Percent Effect” value was 3.835%.

Regarding `CC(=O)NCC(=O)N(CCc1ccccc1)C1CCOC1` (configuration not stated), the “Percent Effect” value came out at 3.358%. Consider `CN(C)c1ncc2c(n1)CCCC2NC(=O)C1CC1` (configuration not stated), for which the “Percent Effect” value is on record as 13.73%.

As to `CN1CCOC(c2cncc(CCC(=O)N(C)C)n2)C1` (configuration not stated), the “Percent Effect” value was 119.8%. As for `CCOc1c(Cl)cc(Cl)cc1CNCCCn1ccnc1`, the “Percent Effect” value was found to be 7.909%. With `CC(C)(O)CN1CCN(C(=O)c2cccc3[nH]ncc23)CC1`, the “Percent Effect” value is given as 5.71%. As to `CCN1CC2(CCN(CC3COCCO3)CC2)OC1=O` (configuration not stated), the “Percent Effect” value is on record as -23.81%. On to `CN1CCCN(c2cnn(Cc3ccncc3)c(=O)c2)CC1`, for which the “Percent Effect” value is -30.12%. As to `Cc1ccc(CNC(=O)C2CCN(C(=O)c3ccccc3)CC2)n1C`, the “Percent Effect” value is on record as -7.91%. For `CC(Cc1ccc2c(c1)OCO2)c1cn(CCc2c[nH]cn2)nn1` (configuration not stated), the “Percent Effect” value is -4.802%. The result for `c1cnc(N2CCCn3c(nnc3Cn3cccn3)C2)nc1` reads 3.271%; that for `Cc1n[nH]c(C(=O)N2CCCC(C)CC2)c1Br` (configuration not stated), 10.78%; that for `Cc1cnc(CCNC(Cc2ccncc2)C(F)(F)F)s1` (configuration not stated), 4.089%. As to `COc1cc(Br)c(CNC2CCCNC2=O)cc1OC.Cl` (configuration not stated), the “Percent Effect” value is -7.392%. The value for `O=C(O)C(F)(F)F.O=C(c1ccnnc1)N1CCN2C[C@H](Oc3cccc(F)c3)C[C@H]2C1` was -26.48%; that for `Cc1noc(COCC(=O)Nc2ccc(Br)c(C)n2)n1` was 11.2%. As to `CC(=O)Nc1nc(C(=O)N2CCCC(n3cncn3)C2)cs1` (configuration not stated), the “Percent Effect” value is on record as 110.6%. As to `CC(=O)N1CC2(CCCN(Cc3ccc(Cl)cc3)C2)Cc2ccccc21` (configuration not stated), the “Percent Effect” value was found to be 131.8%.

For the molecule `CCOCCNS(=O)(=O)c1ccc2c3c1CCCN3C(=O)CO2`, the “Percent Effect” value was found to be 17.61%.

`O=c1[nH][nH]cc1-c1ccnc(NCCc2ccc(F)cc2)n1`: the “Percent Effect” value is listed as 99.64%. Regarding `CNS(=O)(=O)CCNCC1(O)CCCN(CCC2CCCCC2)C1=O` (configuration not stated), the “Percent Effect” value was 1.698%. Take `CCOC(=O)N1[C@@H](c2ccco2)[C@@H](CO)C[C@]12CCCCNC2=O`: the “Percent Effect” value is listed as 109.7%.

Turning to `Cn1cc(S(=O)(=O)Nc2c(F)cccc2N2CCCC2)cn1`, the “Percent Effect” value is on record as -10.22%. Take `CC(C)Cc1cc(CC2(NCc3ccccc3Cl)COC2)no1`: the “Percent Effect” value is on record as -7.466%.

In the case of `Cc1nccc(CN2CC[C@H](Oc3cccc(F)c3)[C@@](C)(O)C2)n1`, the “Percent Effect” value is recorded as -4.258%. As to `CCc1nc(CC(=O)N2CCn3c(nnc3C(F)(F)F)C2)cs1`, the “Percent Effect” value is -0.3988%.
